According to the supplement of paper PMC11732987, “Enantioselective OTUD7B fragment discovery through chemoproteomics screening and high-throughput optimisation” (Communications Chemistry, 2025):

Tests used:
Assay in all cases: log2 ratio of Biotin-Ahx-Ub-VS probe labelling (fragment/DMSO); higher = less target engagement (more negative = stronger competition), active = hit call of the paper (q ≤ 0.05, log2 ratio ≤ -1)
Settings in all cases: compound concentration: 200 uM; treatment time: 3 h
OTUD6B = biological target: T1, OTUD6B (UniProt Q8N6M0)
T1 sequence (whole entry): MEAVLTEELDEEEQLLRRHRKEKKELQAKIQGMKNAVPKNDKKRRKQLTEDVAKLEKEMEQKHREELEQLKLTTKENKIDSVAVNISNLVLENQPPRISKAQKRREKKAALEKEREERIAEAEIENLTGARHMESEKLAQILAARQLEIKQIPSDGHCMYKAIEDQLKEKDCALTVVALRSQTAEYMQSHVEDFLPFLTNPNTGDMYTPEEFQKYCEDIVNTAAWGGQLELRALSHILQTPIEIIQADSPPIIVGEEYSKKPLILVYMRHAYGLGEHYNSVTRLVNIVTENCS
Summary of the method: (§1)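 Labelled DUBs from HEK293T lysate were NeutrAvidin-enriched, digested with LysC and trypsin, and run by diaPASEF LC-MS/MS. Before that, each 495 µg sample in Tris/CHAPS/IGEPAL buffer with protease inhibitors was treated in triplicate with fragment at 200 µM or vehicle for 3 h, then with Biotin-Ahx-Ub-VS at 0.5 µM final for 1 h. Values are average log2 ratios of fragment over vehicle by unpaired t-test, based on global-median-normalised Spectronaut label-free quantities from proteins with ≥2 unique peptides.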

OTUD7B = biological target: T2, OTUD7B (UniProt Q6GQQ9)
T2 sequence (whole entry): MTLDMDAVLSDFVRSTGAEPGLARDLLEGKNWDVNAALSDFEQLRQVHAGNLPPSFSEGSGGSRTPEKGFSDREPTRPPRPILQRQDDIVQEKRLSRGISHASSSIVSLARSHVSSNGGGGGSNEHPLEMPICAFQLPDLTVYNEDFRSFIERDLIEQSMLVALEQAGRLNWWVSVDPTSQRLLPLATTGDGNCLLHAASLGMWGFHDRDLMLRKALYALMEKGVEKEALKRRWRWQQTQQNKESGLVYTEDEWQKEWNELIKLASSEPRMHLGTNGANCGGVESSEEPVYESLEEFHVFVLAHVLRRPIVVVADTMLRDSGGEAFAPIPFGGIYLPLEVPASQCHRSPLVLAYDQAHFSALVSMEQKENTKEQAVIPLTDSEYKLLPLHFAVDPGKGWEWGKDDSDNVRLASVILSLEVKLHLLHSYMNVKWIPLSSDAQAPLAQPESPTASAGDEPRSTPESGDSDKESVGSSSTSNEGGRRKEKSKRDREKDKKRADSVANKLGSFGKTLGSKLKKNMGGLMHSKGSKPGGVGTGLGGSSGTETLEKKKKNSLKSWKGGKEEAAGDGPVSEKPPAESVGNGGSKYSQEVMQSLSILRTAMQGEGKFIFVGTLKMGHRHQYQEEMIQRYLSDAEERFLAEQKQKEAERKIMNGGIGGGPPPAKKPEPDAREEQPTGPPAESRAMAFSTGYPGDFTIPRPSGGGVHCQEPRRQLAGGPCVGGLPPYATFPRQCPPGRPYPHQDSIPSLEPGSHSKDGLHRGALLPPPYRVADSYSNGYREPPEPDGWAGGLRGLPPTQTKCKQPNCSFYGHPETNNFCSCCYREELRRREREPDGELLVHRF
Summary of the method: as §1

PRPF8 = PRPF8 (UniProt Q6P2Q9)
Summary of the method: as §1

PSMD7 = biological target: T3, PSMD7 (UniProt P51665)
T3 sequence (whole entry): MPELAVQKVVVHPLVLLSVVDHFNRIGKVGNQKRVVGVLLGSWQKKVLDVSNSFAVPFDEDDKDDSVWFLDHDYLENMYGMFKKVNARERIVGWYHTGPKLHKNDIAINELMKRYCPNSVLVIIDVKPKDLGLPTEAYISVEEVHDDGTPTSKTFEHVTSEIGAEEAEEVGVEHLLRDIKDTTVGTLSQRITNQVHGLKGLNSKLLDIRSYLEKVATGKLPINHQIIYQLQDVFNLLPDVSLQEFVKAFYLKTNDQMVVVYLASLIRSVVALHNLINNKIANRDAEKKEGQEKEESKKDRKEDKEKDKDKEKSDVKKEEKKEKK
Summary of the method: as §1

UCHL1 = UCHL1 (UniProt P09936)
Summary of the method: as §1

UCHL3 = biological target: T4, UCHL3 (UniProt P15374)
T4 sequence (whole entry): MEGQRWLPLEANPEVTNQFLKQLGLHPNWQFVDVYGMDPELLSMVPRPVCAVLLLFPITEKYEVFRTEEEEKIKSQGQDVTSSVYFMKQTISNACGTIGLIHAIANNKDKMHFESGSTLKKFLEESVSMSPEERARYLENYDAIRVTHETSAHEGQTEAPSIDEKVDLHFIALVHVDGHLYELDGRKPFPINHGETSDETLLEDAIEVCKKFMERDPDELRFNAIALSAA
Summary of the method: as §1

UCHL5 = biological target: T5, UCHL5 (UniProt Q9Y5K5)
T5 sequence (whole entry): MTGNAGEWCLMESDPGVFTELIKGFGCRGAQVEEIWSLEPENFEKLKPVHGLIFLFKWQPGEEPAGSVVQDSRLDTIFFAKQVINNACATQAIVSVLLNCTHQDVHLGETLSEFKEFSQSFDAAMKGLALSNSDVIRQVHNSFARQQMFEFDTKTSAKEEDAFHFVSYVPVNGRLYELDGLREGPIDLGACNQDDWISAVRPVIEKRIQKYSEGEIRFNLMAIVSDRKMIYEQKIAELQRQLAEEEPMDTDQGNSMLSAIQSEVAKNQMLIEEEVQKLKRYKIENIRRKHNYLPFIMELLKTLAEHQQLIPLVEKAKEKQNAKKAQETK
Summary of the method: as §1

USP10 = USP10 (UniProt Q14694)
Summary of the method: as §1

USP15 = biological target: T6, USP15 (UniProt Q9Y4E8)
T6 sequence (whole entry): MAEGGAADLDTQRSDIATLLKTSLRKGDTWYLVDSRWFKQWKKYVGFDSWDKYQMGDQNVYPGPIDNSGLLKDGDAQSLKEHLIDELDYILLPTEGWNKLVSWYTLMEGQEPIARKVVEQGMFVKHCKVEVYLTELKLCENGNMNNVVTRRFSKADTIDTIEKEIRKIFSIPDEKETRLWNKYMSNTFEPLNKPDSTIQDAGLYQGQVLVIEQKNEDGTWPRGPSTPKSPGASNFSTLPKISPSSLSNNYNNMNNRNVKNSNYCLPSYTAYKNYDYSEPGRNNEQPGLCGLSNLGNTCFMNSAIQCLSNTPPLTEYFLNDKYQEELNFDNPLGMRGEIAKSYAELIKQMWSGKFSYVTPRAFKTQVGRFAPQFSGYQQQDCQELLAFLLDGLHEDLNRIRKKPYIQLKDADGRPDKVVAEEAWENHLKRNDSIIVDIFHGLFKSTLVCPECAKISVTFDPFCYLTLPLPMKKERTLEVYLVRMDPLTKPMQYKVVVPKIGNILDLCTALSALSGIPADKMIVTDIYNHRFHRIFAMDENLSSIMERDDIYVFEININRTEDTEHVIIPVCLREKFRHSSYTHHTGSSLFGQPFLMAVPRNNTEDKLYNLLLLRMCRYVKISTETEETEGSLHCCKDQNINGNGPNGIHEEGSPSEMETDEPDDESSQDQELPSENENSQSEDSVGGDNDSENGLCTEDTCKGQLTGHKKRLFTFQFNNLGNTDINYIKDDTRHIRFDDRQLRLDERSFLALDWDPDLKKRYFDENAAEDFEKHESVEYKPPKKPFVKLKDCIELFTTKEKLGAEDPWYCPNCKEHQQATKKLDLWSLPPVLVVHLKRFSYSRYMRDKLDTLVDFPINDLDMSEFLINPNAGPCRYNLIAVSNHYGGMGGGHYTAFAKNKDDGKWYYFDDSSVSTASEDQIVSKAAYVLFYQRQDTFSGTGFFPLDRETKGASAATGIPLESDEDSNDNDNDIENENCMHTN
Summary of the method: as §1

Measured: log2 ratio of Biotin-Ahx-Ub-VS probe labelling

Chain of USP10 (Q14694 whole entry): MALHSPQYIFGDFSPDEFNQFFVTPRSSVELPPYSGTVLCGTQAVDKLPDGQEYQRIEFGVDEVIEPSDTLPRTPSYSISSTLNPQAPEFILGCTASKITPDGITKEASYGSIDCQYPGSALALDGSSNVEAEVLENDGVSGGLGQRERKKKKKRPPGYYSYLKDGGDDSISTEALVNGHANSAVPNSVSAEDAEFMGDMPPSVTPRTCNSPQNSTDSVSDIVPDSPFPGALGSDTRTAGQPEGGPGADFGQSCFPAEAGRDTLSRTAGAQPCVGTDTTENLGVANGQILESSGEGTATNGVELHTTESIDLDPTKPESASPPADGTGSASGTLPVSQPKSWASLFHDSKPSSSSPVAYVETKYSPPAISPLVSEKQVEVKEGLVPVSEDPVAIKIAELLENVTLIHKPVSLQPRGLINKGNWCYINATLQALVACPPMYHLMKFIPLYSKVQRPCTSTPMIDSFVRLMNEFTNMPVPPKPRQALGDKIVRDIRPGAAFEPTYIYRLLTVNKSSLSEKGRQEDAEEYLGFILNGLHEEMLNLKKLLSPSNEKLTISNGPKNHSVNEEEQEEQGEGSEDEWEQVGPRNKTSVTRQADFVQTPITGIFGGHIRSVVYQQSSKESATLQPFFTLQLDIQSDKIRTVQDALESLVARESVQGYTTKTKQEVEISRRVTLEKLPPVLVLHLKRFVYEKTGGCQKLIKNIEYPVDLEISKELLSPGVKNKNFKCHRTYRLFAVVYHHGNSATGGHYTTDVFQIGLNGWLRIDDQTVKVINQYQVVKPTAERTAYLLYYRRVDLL
Chain of UCHL1 (P09936 whole entry, looked up): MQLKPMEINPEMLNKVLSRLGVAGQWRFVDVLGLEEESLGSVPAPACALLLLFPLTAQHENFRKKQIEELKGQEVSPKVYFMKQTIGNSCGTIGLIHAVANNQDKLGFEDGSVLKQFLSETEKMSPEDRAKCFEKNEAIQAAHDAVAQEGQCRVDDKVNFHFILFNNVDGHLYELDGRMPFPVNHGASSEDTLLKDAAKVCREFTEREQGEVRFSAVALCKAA

CC(C)n1nccc1NC(=O)CCl
inactive: OTUD6B -0.189 | PRPF8 -0.0737 | PSMD7 -0.278 | UCHL3 0.181 | UCHL5 -0.327 | USP10 0.0851 | USP15 -0.314
active: OTUD7B -2.07 | UCHL1 -1.45
